Measured values reported in PubChem BioAssay AID1529 (NMMLSC, 2009).
About 4,200 (1.4%) of roughly 290,000 compounds were called active. For the sample, actives were picked, then their nearest neighbours and some compounds at random. Unmarked numbers belong to inactive results.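 The calls were made as follows: active = binding response more than 3 SD above or below the average of its plate-row segment, actives on both sides; inconclusive = wells at one plate position flagged as instrument error; inactive = the rest.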

Each molecule was assayed against Mitogen-activated protein kinase kinase kinase 3 (Homo sapiens) (UniProt Q99759) (assay: modulators of MEKK3-MEK5 PB1 binding, primary screen, biochemical, wildtype MEKK3, multiplex bead flow cytometry, Alexa488-MEK5 (AID 1529;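 also: Alexa488 bead fluorescence after subtracting the streptavidin-only scavenger bead signal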)). Conditions: bead-based flow cytometry, Alexa488-MEK5 binding to MEKK3; at 10 µM; actives lie on both sides; 0 = blocked by unlabeled MEK5, 100 = vehicle.
Chain of Mitogen-activated protein kinase kinase kinase 3 (Homo sapiens) (Q99759 whole entry, looked up): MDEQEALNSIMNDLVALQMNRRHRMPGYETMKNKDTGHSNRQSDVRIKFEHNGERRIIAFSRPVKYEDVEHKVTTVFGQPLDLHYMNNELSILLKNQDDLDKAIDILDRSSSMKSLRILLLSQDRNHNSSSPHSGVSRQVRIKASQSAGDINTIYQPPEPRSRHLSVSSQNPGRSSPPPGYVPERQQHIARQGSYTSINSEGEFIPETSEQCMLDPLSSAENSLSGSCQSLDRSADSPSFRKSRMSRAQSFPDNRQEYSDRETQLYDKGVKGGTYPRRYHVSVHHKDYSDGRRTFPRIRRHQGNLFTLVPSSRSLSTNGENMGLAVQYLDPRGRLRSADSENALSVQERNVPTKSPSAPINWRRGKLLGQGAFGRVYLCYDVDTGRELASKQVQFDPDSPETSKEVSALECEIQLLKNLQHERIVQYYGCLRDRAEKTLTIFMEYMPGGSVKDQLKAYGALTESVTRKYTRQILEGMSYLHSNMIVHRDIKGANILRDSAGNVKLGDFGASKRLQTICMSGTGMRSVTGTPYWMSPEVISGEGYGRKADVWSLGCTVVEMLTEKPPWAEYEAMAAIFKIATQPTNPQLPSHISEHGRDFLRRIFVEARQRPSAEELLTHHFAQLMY

In the case of COc1ccc(CCn2c(NN=C3CCCC3)nc3c2c(=O)[nH]c(=O)n3C)cc1, the binding response (% of control) is reported as 44% [inhibitor] (active).
In the case of O=C(O)C1CCN(c2ccc([N+](=O)[O-])cc2[N+](=O)[O-])CC1, the binding response (% of control) is reported as 49% [inhibitor] (active).
With COc1cccc(NC(=S)NCc2ccccn2)c1 the binding response (% of control) was 143% (active).
In the case of COc1cccc(NC(=S)NCCCN2CCOCC2)c1, the binding response (% of control) is reported as 140% (active).
In the case of COc1ccc2nc(Nc3nc4cc5c(cc4s3)OCCO5)sc2c1, the binding response (% of control) is reported as 137% (active).
For COc1cc(-c2nc(-c3ccncc3)no2)cc(OC)c1OC, the binding response (% of control) was 1% [inhibitor] (active).
For Cc1cccc(CSc2nnc(C)c(=O)n2N)c1, the binding response (% of control) was 128% (active).
With COCCN1C=C2C(=O)C(C)(OC(=O)C3CCCC3)C(=O)C=C2C=C1c1ccsc1 (configuration not stated) the binding response (% of control) was 133% (active).
Cc1cc(C(=O)OCC(=O)N2c3ccccc3NC(=O)C2(C)C)c(C)n1-c1ccccc1 was tested, and the binding response (% of control) was 130% (active).

Compared with COc1ccc(CNc2nc3c(c(=O)[nH]c(=O)n3C)n2Cc2ccccc2)cc1, COc1ccc(CCn2c(NCCCN3CCOCC3)nc3c2c(=O)[nH]c(=O)n3C)cc1 is lower in binding response (% of control): 104% for the first, 101% for the second.

First: O=c1c2c(-c3ccccc3)ccnc2[nH]n1-c1ccccc1
Second: O=C(Nc1ccc(S(=O)(=O)Nc2ccccn2)cc1)c1ccccc1
The binding response (% of control) of the first is higher: 109% for the first, 97% for the second.

Compared with COc1ccc(CCNC(=O)CSCc2ccc(Br)cc2)cc1OC, COc1ccc(CCNc2nc3ccc(C)cc3n3cnnc23)cc1OC is lower in binding response (% of control): 104% for the first, 102% for the second.

First: CCCc1nn(C)c2c(=O)[nH]c(-c3cc(S(N)(=O)=O)ccc3OCC)nc12
Second: COc1ccccc1CCNS(=O)(=O)c1cn(C)nc1C
The binding response (% of control) of the first is lower: 103% for the first, 104% for the second.

First: CCOC(=O)C1CCN(c2ccc(C(=O)O)cc2[N+](=O)[O-])CC1
Second: CC1CCN(c2ccc([N+](=O)[O-])cc2C(N)=O)CC1
The binding response (% of control) of the first is higher: 103% for the first, 100% for the second.

First: CC(C)CNS(=O)(=O)c1ccc(CCC(=O)NCc2ccc(Cl)cc2)cc1
Second: O=C(NCCN1CCN(C(=O)c2cccc([N+](=O)[O-])c2)CC1)C(=O)NCc1ccc(Cl)cc1
The binding response (% of control) of the first is lower: 96% for the first, 105% for the second.

Compared with CCCCc1ccc(NC(=S)NCCCN2CCOCC2)cc1, Cc1cc(C)cc(NC(=S)NCCCN2CCOCC2)c1 is higher in binding response (% of control): 93% for the first, 117% for the second.

First: COc1cccc(NC(=S)N(Cc2ccc(C)cc2)Cc2ccccn2)c1
Second: COc1cccc(NC(=S)NCc2ccco2)c1
The binding response (% of control) of the first is higher: 104% for the first, 98% for the second.

Going from CCOC(=O)Cn1c(O)c(N=NC(=O)CNC(=O)Cc2ccccc2)c2ccccc21 to O=C(NCc1ccccc1)C1=C[C@@H](c2ccccc2)C[C@@H](OCCCCO)O1, the binding response (% of control) rises from 99% to 101%.

Going from COc1ccccc1CN1CC(C(=O)NCCc2cn[nH]c2)CCC1=O (configuration not stated) to COc1ccccc1CNC(=O)C1CCN(C(=O)[C@@H]2Cc3ccccc3CN2)CC1, the binding response (% of control) falls from 104% to 101%.

Going from COc1ccc2nc(Nc3nc(-c4cc5ccccc5oc4=O)cs3)sc2c1 to COc1ccc2nc(Nc3nc(-c4ccncc4)cs3)sc2c1, the binding response (% of control) rises from 82% to 104%.

Compared with CNC[C@H](CC1CCCCC1)NC[C@H](NCCC1CCCC1)[C@H](C)O, COC(=O)CCCC1=CC2=CC(=O)C(C)(OC(=O)c3cccs3)C(=O)C2=CN1CC1CC1 (configuration not stated) is lower in binding response (% of control): 102% for the first, 93% for the second.

Compared with COc1ccccc1Cc1nc(-c2ccc(C)cc2)no1, Cc1ccc(-c2nc(-c3ccncc3)no2)c(C)c1 is higher in binding response (% of control): 101% for the first, 102% for the second.

Going from O=C(CCNS(=O)(=O)c1cccs1)N1CCN(c2ccc(F)cc2)CC1 to COc1ccc(NC(=O)N2CCCC(C(=O)Nc3ccccc3OC)C2)cc1 (configuration not stated), the binding response (% of control) falls from 102% to 100%.

Going from O=C(Cn1cc(/C=N/NC(=O)c2cccc(C(F)(F)F)c2)c2ccccc21)Nc1ccc(F)cc1 to Cc1ccnc(NS(=O)(=O)c2ccc(NC(=O)c3oc4ccccc4c3C)cc2)n1, the binding response (% of control) falls from 103% to 102%.

First: CCNC(=O)Nc1ccc(S(=O)(=O)Nc2cnc(C)nc2C)cc1
Second: CCNc1ccc(C(=O)OCC(=O)N2c3ccccc3NC(=O)C2(C)C)cc1[N+](=O)[O-]
The binding response (% of control) of the first is higher: 101% for the first, 99% for the second.

Compared with O=C(NCc1cccc(Cl)c1)C1CCN(c2nnc(N3CCCC3=O)s2)CC1, Cc1nnc(SCc2cccc(Cl)c2)n(N)c1=O is higher in binding response (% of control): 96% for the first, 98% for the second.

First: Cc1cccc(CSc2nc3c(c(=O)n2C)SCC3)c1
Second: COc1ccc(Cl)cc1-n1c(C)cc(C(=O)OCC(=O)N2CC(=O)Nc3ccccc32)c1C
The binding response (% of control) of the first is lower: 100% for the first, 105% for the second.

Going from CC1(OC(=O)C2CCCC2)C(=O)C=C2C=C(c3ccc(C#N)cc3)OC=C2C1=O (configuration not stated) to O=C(/C=C/c1ccco1)NC(=S)Nc1ccccc1Br, the binding response (% of control) rises from 94% to 102%.
